From the supplement of paper PMC11732987, “Enantioselective OTUD7B fragment discovery through chemoproteomics screening and high-throughput optimisation” (Communications Chemistry, 2025)

How the values were obtained:
Test in all cases: log2 ratio of Biotin-Ahx-Ub-VS probe labelling (fragment/DMSO); higher = less target engagement (more negative = stronger competition), active = hit call of the paper (q ≤ 0.05, log2 ratio ≤ -1)
Conditions in all cases: compound concentration: 200 uM; treatment time: 3 h
USP42 = target: T1, USP42 (UniProt Q9H9J4)
T1 sequence (whole entry): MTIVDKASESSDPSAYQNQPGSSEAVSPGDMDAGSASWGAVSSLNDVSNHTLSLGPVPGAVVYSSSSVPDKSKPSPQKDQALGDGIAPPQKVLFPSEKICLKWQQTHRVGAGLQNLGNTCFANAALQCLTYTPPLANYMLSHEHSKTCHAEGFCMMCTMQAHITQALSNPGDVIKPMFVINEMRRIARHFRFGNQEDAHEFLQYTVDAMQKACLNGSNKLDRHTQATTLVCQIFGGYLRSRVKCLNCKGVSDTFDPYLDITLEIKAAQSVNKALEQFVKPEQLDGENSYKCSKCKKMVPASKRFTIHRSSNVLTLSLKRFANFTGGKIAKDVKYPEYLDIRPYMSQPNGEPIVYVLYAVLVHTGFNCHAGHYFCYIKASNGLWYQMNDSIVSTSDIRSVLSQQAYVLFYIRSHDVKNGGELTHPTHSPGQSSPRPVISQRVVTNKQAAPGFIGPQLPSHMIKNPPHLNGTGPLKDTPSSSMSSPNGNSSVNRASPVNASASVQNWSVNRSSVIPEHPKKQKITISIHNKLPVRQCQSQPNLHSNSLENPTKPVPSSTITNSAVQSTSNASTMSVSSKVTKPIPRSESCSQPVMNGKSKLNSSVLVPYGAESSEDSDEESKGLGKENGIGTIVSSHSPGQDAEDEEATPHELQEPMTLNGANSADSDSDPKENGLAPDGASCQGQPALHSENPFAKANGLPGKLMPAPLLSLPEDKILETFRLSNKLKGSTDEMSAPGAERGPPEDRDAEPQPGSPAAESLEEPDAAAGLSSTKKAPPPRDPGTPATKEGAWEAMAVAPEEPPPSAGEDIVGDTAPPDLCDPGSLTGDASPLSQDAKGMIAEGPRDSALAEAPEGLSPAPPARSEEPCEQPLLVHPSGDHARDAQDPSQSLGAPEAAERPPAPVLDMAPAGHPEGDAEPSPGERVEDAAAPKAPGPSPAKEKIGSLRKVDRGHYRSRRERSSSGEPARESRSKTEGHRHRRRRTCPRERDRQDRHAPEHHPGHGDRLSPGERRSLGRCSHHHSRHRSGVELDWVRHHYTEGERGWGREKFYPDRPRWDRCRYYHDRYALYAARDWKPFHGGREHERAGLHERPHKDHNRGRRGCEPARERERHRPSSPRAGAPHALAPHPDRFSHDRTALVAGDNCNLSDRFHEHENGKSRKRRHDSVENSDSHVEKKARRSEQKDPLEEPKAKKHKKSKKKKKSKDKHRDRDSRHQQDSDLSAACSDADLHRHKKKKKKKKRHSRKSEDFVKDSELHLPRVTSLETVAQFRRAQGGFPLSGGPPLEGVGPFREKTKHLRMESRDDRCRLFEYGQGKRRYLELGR
How it was run: (§1)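 The table lists average log2 ratios of fragment over vehicle, from an unpaired t-test on global-median-normalised Spectronaut label-free quantities. Proteins with ≥2 unique peptides were used. Samples were HEK293T lysate (495 µg) treated in triplicate with fragment at 200 µM or vehicle for 3 h, then with Biotin-Ahx-Ub-VS (0.5 µM final) for 1 h, with labelled DUBs NeutrAvidin-enriched and run by diaPASEF LC-MS/MS.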

USP46 = USP46 (UniProt P62068)
Sequence of USP46 (P62068 whole entry): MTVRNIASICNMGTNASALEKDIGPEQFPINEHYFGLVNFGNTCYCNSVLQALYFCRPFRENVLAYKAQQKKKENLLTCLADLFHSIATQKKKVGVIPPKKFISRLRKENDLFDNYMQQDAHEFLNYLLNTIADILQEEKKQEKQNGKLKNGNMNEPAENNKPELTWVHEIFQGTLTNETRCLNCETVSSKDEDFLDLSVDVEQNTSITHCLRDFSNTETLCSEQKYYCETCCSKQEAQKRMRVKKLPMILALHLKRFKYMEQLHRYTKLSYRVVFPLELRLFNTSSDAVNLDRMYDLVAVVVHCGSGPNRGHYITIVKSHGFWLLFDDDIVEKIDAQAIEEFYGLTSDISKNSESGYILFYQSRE
How it was run: as §1

USP47 = target: T2, USP47 (UniProt Q96K76)
T2 sequence (whole entry): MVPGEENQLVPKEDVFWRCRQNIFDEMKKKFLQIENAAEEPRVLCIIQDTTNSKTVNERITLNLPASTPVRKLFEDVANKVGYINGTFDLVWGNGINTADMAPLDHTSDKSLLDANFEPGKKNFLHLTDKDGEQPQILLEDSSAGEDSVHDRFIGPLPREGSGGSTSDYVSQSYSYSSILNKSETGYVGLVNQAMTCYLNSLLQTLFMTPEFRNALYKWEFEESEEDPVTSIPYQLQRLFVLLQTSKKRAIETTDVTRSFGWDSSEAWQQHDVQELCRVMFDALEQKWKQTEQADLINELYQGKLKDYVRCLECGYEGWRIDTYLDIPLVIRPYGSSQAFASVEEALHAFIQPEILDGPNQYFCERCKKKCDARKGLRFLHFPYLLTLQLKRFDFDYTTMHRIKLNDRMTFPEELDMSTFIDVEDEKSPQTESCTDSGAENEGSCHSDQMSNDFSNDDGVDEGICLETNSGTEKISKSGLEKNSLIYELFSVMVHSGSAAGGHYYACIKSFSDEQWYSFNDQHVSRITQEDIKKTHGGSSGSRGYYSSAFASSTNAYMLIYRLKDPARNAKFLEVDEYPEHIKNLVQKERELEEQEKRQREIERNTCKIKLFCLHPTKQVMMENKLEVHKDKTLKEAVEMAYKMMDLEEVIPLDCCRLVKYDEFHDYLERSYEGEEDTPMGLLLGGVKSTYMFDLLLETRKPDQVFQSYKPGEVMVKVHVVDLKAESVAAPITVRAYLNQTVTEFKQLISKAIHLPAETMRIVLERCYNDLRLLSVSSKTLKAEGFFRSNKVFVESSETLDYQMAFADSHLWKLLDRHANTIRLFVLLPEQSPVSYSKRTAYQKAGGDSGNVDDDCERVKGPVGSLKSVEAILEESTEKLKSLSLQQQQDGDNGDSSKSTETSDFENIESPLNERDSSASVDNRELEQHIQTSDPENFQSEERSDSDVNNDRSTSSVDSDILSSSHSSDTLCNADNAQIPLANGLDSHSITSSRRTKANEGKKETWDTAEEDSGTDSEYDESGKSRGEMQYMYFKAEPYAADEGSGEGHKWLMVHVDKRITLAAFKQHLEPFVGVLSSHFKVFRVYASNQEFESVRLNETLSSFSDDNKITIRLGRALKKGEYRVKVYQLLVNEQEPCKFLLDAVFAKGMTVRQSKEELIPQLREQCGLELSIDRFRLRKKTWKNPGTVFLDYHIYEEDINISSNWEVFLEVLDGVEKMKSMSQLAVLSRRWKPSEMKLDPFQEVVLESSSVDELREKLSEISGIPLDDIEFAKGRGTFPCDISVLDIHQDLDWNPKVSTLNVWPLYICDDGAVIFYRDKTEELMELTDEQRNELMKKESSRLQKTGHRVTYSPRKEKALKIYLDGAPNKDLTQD
How it was run: as §1

USP48 = target: T3, USP48 (UniProt Q86UV5)
T3 sequence (whole entry): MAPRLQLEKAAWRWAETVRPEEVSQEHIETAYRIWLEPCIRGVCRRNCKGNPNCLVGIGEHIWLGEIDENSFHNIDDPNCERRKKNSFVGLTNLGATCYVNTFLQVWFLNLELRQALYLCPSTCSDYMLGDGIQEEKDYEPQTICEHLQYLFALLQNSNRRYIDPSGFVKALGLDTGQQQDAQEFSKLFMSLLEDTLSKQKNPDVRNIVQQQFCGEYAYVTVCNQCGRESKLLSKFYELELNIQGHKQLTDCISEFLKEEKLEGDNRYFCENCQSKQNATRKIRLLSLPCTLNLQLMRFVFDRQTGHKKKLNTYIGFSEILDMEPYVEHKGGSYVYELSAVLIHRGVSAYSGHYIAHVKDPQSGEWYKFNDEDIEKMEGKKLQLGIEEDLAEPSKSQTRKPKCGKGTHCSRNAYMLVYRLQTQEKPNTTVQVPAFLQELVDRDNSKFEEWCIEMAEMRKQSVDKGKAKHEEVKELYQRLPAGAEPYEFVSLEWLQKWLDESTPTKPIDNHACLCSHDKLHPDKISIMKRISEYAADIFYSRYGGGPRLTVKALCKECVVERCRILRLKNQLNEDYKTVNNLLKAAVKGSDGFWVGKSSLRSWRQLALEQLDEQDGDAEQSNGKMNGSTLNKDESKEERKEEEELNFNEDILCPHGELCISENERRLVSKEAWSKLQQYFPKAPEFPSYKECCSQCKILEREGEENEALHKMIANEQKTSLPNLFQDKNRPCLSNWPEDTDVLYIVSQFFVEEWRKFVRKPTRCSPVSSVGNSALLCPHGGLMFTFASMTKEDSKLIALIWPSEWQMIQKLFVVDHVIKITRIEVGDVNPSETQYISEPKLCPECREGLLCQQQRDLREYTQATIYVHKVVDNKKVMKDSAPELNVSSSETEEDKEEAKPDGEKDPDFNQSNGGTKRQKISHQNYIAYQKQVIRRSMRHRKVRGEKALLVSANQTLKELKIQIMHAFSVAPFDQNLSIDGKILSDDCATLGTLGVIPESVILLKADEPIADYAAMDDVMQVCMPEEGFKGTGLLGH
How it was run: as §1

USP5 = target: T4, USP5 (UniProt P45974)
T4 sequence (whole entry): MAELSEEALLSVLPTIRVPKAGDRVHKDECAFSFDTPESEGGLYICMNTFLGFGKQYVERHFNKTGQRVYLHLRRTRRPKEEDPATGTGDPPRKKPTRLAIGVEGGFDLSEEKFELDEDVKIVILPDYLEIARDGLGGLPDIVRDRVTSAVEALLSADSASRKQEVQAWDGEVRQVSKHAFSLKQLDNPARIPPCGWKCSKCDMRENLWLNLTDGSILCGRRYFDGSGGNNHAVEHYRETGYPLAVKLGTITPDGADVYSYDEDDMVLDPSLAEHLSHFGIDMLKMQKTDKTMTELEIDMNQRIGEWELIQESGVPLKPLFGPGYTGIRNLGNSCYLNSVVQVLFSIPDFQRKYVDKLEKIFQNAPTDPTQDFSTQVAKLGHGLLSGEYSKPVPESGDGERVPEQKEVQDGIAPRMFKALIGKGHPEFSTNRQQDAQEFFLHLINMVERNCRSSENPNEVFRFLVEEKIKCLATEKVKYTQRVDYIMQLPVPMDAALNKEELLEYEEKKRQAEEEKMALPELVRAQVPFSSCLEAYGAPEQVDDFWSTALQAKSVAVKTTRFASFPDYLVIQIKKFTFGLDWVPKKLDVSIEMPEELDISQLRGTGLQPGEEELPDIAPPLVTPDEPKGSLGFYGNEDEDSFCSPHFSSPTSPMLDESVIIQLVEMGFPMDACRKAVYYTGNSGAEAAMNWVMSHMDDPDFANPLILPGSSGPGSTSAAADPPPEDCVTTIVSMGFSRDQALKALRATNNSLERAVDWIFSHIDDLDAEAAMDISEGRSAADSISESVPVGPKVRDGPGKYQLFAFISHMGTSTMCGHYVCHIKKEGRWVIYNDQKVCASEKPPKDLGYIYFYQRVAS
How it was run: as §1

USP54 = USP54 (UniProt Q70EL1)
How it was run: as §1

USP7 = USP7 (UniProt Q93009)
Sequence of USP7 (Q93009 whole entry, looked up): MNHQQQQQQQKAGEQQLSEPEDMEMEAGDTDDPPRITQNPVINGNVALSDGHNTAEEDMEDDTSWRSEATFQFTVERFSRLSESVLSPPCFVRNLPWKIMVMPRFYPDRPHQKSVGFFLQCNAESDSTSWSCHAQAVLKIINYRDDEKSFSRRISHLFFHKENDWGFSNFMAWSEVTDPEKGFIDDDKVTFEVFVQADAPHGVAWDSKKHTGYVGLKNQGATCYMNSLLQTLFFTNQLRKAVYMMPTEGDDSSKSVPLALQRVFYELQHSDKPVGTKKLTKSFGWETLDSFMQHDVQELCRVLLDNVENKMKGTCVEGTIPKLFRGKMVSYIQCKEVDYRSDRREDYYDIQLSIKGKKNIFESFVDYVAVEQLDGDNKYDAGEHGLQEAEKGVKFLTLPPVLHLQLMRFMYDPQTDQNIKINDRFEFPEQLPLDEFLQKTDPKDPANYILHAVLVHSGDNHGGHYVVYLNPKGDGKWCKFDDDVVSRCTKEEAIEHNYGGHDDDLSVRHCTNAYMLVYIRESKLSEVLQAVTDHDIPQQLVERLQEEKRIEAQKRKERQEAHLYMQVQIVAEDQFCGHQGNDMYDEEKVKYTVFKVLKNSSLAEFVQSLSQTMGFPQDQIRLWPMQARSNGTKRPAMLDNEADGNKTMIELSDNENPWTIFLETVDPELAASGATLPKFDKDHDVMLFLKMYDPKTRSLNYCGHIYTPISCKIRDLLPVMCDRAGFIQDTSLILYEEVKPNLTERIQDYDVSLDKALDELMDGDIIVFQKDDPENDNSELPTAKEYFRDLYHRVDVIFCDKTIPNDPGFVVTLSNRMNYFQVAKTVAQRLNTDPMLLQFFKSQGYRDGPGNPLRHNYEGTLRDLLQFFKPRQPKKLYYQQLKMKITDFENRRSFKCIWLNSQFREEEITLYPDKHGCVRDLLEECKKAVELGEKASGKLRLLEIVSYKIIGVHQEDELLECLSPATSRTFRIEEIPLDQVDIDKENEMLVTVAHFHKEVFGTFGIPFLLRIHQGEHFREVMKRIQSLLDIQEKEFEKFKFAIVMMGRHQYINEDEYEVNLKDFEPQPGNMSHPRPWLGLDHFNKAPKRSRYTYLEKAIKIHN
How it was run: as §1

USP8 = target: T5, USP8 (UniProt P40818)
T5 sequence (whole entry): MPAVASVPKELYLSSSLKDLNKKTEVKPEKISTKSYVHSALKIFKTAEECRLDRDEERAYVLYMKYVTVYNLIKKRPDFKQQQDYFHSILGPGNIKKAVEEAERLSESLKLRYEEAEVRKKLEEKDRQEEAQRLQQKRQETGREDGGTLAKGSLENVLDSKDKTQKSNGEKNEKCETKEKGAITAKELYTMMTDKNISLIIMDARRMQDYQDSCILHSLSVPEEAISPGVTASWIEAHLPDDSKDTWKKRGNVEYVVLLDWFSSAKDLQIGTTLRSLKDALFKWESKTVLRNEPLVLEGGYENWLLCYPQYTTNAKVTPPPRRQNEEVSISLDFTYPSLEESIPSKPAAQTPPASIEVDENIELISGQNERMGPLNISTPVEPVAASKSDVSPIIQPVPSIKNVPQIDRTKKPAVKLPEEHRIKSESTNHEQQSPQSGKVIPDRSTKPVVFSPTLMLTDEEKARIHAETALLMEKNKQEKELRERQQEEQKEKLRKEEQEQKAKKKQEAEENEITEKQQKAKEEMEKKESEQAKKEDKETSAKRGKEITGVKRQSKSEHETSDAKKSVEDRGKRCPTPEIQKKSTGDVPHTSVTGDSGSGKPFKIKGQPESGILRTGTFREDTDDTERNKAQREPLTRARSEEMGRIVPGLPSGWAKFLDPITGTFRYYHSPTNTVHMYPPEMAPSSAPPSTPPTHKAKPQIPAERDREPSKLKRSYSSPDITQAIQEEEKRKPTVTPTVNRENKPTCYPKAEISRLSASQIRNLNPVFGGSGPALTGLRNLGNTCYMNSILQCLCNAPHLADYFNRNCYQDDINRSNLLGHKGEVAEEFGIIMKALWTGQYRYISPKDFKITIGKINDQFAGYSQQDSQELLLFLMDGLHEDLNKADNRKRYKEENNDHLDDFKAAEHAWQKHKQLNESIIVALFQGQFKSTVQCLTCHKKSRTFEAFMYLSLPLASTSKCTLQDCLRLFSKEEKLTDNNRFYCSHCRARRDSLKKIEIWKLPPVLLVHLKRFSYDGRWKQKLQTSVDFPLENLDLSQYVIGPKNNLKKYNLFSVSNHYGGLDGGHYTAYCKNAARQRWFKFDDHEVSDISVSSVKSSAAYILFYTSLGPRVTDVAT
How it was run: as §1

USP9X = USP9X (UniProt Q93008)
Sequence of USP9X (Q93008 whole entry): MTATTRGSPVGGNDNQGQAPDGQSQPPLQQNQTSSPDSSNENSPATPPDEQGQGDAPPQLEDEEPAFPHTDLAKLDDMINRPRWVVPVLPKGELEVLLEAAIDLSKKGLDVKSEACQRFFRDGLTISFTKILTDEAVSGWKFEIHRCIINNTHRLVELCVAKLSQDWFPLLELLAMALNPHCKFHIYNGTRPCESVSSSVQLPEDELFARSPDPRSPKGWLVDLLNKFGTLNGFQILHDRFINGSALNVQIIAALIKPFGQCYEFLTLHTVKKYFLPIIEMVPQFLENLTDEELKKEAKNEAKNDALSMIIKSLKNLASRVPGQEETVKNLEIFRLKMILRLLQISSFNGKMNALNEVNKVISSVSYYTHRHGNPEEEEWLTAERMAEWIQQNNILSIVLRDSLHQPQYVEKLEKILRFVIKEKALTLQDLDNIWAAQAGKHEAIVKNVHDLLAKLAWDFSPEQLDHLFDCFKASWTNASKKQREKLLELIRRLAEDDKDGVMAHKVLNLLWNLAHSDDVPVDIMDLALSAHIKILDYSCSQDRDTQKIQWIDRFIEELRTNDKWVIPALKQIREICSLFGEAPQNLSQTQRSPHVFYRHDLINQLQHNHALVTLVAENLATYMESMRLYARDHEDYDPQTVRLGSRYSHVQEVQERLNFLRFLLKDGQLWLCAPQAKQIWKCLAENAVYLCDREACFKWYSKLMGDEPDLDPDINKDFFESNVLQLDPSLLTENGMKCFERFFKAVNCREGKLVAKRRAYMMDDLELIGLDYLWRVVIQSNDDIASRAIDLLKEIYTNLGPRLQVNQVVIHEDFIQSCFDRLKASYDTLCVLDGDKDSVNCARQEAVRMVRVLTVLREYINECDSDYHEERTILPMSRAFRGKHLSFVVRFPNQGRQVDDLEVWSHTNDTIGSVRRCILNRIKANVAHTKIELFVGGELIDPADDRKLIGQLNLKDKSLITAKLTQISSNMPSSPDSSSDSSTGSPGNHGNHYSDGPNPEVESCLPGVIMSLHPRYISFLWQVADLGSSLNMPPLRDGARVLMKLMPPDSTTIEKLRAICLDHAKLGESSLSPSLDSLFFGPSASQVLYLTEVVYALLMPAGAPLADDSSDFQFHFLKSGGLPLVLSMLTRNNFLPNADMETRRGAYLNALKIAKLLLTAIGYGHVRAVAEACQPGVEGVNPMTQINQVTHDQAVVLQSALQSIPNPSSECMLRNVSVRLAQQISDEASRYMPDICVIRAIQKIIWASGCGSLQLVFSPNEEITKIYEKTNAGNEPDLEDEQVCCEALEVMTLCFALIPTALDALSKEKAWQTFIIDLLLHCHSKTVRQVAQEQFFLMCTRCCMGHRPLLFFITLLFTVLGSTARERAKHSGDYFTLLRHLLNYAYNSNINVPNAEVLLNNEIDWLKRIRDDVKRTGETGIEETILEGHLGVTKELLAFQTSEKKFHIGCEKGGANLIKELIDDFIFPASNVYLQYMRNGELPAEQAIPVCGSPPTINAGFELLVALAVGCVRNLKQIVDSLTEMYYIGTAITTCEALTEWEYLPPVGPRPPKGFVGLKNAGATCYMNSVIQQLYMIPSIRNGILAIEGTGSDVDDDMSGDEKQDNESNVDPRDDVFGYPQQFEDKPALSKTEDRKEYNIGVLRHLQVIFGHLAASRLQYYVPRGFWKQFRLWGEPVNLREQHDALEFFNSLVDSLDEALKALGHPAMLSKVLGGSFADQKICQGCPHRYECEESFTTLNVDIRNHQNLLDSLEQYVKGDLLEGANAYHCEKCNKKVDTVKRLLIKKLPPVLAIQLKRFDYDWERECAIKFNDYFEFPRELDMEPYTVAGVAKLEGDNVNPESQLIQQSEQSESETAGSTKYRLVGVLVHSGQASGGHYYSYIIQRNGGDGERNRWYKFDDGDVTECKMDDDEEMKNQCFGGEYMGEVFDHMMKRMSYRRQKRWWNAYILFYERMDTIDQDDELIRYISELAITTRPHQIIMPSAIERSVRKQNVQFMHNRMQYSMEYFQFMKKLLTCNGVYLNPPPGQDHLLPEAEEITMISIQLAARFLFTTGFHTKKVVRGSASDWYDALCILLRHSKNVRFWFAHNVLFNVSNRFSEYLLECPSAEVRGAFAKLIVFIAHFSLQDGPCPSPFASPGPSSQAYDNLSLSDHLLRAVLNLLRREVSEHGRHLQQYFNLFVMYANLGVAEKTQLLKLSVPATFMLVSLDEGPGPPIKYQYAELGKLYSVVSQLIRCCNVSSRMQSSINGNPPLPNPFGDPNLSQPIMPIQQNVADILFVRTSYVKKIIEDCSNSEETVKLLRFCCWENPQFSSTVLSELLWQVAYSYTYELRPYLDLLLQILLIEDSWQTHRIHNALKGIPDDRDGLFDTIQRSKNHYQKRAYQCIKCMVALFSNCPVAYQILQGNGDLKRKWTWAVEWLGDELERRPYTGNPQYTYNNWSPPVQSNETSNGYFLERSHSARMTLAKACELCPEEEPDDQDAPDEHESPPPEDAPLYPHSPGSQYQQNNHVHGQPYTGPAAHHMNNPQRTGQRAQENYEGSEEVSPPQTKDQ
How it was run: as §1

UniProt O00487 = target: UniProt O00487
Sequence of UniProt O00487 (O00487 whole entry): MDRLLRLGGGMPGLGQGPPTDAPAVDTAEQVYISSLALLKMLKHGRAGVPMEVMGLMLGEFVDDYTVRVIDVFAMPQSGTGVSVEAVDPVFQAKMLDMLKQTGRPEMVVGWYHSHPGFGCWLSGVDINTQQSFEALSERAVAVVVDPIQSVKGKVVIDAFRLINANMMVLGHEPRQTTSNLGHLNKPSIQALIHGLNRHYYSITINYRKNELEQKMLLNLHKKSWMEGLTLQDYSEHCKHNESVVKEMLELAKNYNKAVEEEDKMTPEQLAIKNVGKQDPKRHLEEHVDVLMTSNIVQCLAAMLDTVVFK
How it was run: as §1

Measured: log2 ratio of Biotin-Ahx-Ub-VS probe labelling

CCc1c[nH]c(CNC(=O)CCl)n1.Cl
inactive: USP42 0.203 | USP46 -0.136 | USP47 -0.108 | USP48 -0.267 | USP5 -0.335 | USP54 0.304 | USP7 -0.288 | USP8 -0.335 | USP9X -0.236 | UniProt O00487 -0.193
